{
  "source": "paper PMC4336329",
  "about": "(PLoS ONE, 2015)",
  "note": "Hit rate of the full screen: of about 310,000 compounds, about 14,000 (4.5%) showed an effect of 50% or more. The effect is printed as a negative number. The sample holds strong results, similar compounds and a random draw of the others, so the mix is not that of the screen.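 Also: peak tail current of the secondary pulse compared with the same well before compound.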",
  "data": [
    {"biological_target": "human ether-à-go-go-related gene (hERG) potassium channel (human, UniProt Q12809)", "sequence (Q12809 whole entry, looked up)": "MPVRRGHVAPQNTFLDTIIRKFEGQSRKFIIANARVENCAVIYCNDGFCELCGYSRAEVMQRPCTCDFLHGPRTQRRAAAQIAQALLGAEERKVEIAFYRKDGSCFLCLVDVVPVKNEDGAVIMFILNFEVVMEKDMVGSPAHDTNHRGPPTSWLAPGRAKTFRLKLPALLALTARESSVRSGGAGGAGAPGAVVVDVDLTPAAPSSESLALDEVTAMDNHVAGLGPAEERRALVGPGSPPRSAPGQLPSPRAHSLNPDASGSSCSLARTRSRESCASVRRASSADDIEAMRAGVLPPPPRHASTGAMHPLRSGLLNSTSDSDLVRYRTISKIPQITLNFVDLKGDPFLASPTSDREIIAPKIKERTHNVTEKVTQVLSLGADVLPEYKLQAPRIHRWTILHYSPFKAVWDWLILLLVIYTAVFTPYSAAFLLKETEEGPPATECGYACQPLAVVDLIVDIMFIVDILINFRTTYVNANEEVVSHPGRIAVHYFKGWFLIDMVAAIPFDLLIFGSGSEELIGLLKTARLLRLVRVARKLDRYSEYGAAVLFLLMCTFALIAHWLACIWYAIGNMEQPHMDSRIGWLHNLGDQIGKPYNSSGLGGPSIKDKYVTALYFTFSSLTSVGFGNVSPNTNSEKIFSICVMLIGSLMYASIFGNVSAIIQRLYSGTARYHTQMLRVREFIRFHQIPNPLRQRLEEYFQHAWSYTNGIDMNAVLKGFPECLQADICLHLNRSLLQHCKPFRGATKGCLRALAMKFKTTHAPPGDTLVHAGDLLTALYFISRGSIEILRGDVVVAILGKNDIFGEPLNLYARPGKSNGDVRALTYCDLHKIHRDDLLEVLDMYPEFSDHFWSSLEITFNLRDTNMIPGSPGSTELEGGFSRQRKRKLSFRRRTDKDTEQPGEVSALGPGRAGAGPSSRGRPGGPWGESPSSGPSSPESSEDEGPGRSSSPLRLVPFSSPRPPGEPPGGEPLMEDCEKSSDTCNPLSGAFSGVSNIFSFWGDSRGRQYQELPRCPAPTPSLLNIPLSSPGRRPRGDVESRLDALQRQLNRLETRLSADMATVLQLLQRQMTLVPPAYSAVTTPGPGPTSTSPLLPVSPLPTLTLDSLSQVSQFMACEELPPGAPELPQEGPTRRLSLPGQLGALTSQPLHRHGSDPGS", "test": "primary screen, population patch clamp on CHO cells stably expressing hERG; higher = less effect of the substance", "units": {"hERG current change (%, negative = inhibition) at 10uM": "%"}, "values": [
      {"smiles": "O=C(CC1N=C2c3ccccc3N=C(SCc3ccccc3Cl)N2C1=O)NCc1ccco1", "note": "(stereo not drawn)", "hERG current change (%, negative = inhibition) at 10uM": -47},
      {"smiles": "CN(Cc1ccccc1)C(=O)Nc1ccccc1", "hERG current change (%, negative = inhibition) at 10uM": 7.49},
      {"smiles": "O=C(CSc1ccc2nnc(-c3cccnc3)n2n1)N1CCOCC1", "hERG current change (%, negative = inhibition) at 10uM": -25},
      {"smiles": "O=C(CSc1ccc(Cl)cc1)N/N=C/c1ccc([N+](=O)[O-])o1", "hERG current change (%, negative = inhibition) at 10uM": -12.5},
      {"smiles": "CCOc1ccc(CNS(=O)(=O)c2c(C)nc3sccn3c2=O)cc1OC", "hERG current change (%, negative = inhibition) at 10uM": -66.1},
      {"smiles": "CCN(CC)S(=O)(=O)c1ccc(Cl)c(C(=O)NCc2ccccc2Cl)c1", "hERG current change (%, negative = inhibition) at 10uM": -24.7},
      {"smiles": "Cc1ccc(C2C3=C(CCCC3=O)Nc3c2c(C)nn3-c2ccccn2)o1", "note": "(stereo not drawn)", "hERG current change (%, negative = inhibition) at 10uM": 1.07},
      {"smiles": "CCOC(=O)C1(CCOC)CCN(Cc2ccc(C3CCCCO3)s2)CC1", "note": "(stereo not drawn)", "hERG current change (%, negative = inhibition) at 10uM": -21.4},
      {"smiles": "CN(C)CCCN(C(=O)COc1ccccc1)c1nc2cc3c(cc2s1)OCCO3", "hERG current change (%, negative = inhibition) at 10uM": -45},
      {"smiles": "CC(C)Cn1c(N)c(C(=O)COC(=O)c2ccc3ccccc3n2)c(=O)n(C)c1=O", "hERG current change (%, negative = inhibition) at 10uM": -59.9},
      {"smiles": "CC(C)CN(CC(C)C)C(=O)c1cc2c(=O)n3ccccc3nc2s1", "hERG current change (%, negative = inhibition) at 10uM": 7.12},
      {"smiles": "N/C(=N\\OC(=O)/C=C/c1ccccc1)c1cccnc1", "hERG current change (%, negative = inhibition) at 10uM": -5.4},
      {"smiles": "CCCn1c(=O)c(C(=O)NCc2ccncc2)c(O)c2ccccc21", "hERG current change (%, negative = inhibition) at 10uM": -63},
      {"smiles": "Nn1c(SCc2cccc(F)c2)nnc1-c1cccnc1", "hERG current change (%, negative = inhibition) at 10uM": 9.33},
      {"smiles": "CCOc1ccc(CN2CCN(Cc3cn(CC)nc3C)CC2CCO)cc1", "note": "(stereo not drawn)", "hERG current change (%, negative = inhibition) at 10uM": -62},
      {"smiles": "CS(=O)(=O)N1CCC(C(=O)Nc2cccc(C(F)(F)F)c2)CC1", "hERG current change (%, negative = inhibition) at 10uM": -14.2},
      {"smiles": "CCOC(=O)c1ccc(N2C(=O)Cc3ccccc3C2=O)cc1", "hERG current change (%, negative = inhibition) at 10uM": 20.9},
      {"smiles": "CN(C)C1=NCCN1CCCC1CCCCC1", "hERG current change (%, negative = inhibition) at 10uM": -38.6},
      {"smiles": "Brc1ccc(OCCCCN2CCCCC2)cc1", "hERG current change (%, negative = inhibition) at 10uM": -53.6},
      {"smiles": "CN(CC(=O)Nc1ccccn1)S(=O)(=O)c1ccc(Cl)cc1", "hERG current change (%, negative = inhibition) at 10uM": -9.34},
      {"smiles": "CCOC(=O)c1cnn(-c2ccccc2)c1NC(=O)CSc1nnc(-c2cccs2)n1CC", "hERG current change (%, negative = inhibition) at 10uM": -69.5},
      {"smiles": "Cc1nc(N=C(N)N)nc2ccccc12", "hERG current change (%, negative = inhibition) at 10uM": 23.6},
      {"smiles": "CCOC(=O)c1ccc(COC(=O)CCc2nc(-c3ccccc3)c(-c3ccccc3)o2)cc1", "hERG current change (%, negative = inhibition) at 10uM": 1.13},
      {"smiles": "CN1C(=O)CN=C(c2ccc(Cl)cc2)c2cc(Cl)ccc21", "hERG current change (%, negative = inhibition) at 10uM": -33.8},
      {"smiles": "CCN1CC2([N+](=O)[O-])CC=C(Cl)C([N+](=O)[O-])(C1)C2", "note": "(stereo not drawn)", "hERG current change (%, negative = inhibition) at 10uM": 13.9},
      {"smiles": "OCCNCC(O)Cn1c2ccccc2c2ccccc21", "note": "(stereo not drawn)", "hERG current change (%, negative = inhibition) at 10uM": 10.2},
      {"smiles": "Cn1c(SCC(=O)Nc2ccccc2O)nnc1-c1ccco1", "hERG current change (%, negative = inhibition) at 10uM": -27.4},
      {"smiles": "CCOc1cc2c(cc1OCC)CN(CC(=O)Nc1ccccc1C(=O)NC1CC1)CC2", "hERG current change (%, negative = inhibition) at 10uM": -31.4},
      {"smiles": "COCc1cc(C)nc(N/N=C/c2ccc(Cl)c(Cl)c2)c1C#N", "hERG current change (%, negative = inhibition) at 10uM": 12.4},
      {"smiles": "O=C(COc1ccccc1Cl)NC(=O)NC1CCCCC1", "hERG current change (%, negative = inhibition) at 10uM": 5.11},
      {"smiles": "CCc1ccc(NCc2ccc(OC)c(Cn3ccnc3)c2)cc1", "hERG current change (%, negative = inhibition) at 10uM": -10.5},
      {"smiles": "COC(=O)c1cc(C(=O)N2CCN(c3ncccn3)CC2)cc([N+](=O)[O-])c1", "hERG current change (%, negative = inhibition) at 10uM": -5.19},
      {"smiles": "Cc1ccc2cc(CN(CC3CCCO3)C(=S)Nc3ccccc3)c(=O)[nH]c2c1", "note": "(stereo not drawn)", "hERG current change (%, negative = inhibition) at 10uM": -37},
      {"smiles": "COc1ccc(-c2csc(N3CCC(c4ccccc4)CC3)n2)cc1", "hERG current change (%, negative = inhibition) at 10uM": 23.2},
      {"smiles": "COc1ccc(C(=O)N2CCN(c3ccccn3)CC2)cc1", "hERG current change (%, negative = inhibition) at 10uM": 3.55},
      {"smiles": "Cc1cc(C)n2cc(CSc3ccc(Br)cc3)nc2n1", "hERG current change (%, negative = inhibition) at 10uM": -63.8},
      {"smiles": "Cc1c(-n2c(SCC(C)C)nc3ccccc3c2=O)c(=O)n(-c2ccccc2)n1C", "hERG current change (%, negative = inhibition) at 10uM": 0.437},
      {"smiles": "Cc1ccc(-c2cc3nc(-c4ccc(Br)cc4)cc(N)n3n2)cc1", "hERG current change (%, negative = inhibition) at 10uM": -8.51},
      {"smiles": "O=C(NC1CCCc2ccccc21)c1cncc(Br)c1", "note": "(stereo not drawn)", "hERG current change (%, negative = inhibition) at 10uM": 8.69},
      {"smiles": "COc1ccc(OC)c(NC(=O)COc2ccc(S(=O)(=O)N3CCCC3)cc2)c1", "hERG current change (%, negative = inhibition) at 10uM": -23.4},
      {"smiles": "O=C(Nc1ccc(Nc2ccccc2)cc1)c1c(F)c(F)c(F)c(F)c1F", "hERG current change (%, negative = inhibition) at 10uM": 22.9},
      {"smiles": "O=C(c1ccc(Cl)c(S(=O)(=O)NCc2ccccc2)c1)N1CCN(c2ccccn2)CC1", "hERG current change (%, negative = inhibition) at 10uM": -50.3},
      {"smiles": "Cl.c1ccc2c(NCC3CCCO3)nc(N3CCOCC3)nc2c1", "note": "(stereo not drawn)", "hERG current change (%, negative = inhibition) at 10uM": -49.5},
      {"smiles": "CCc1ccccc1NC(=O)Cn1nnc(C(=O)NCc2cccs2)c1N", "hERG current change (%, negative = inhibition) at 10uM": 13.8},
      {"smiles": "Br.CCN(CC)CCn1c(=N)n(CC(=O)c2ccc(C)cc2)c2ccccc21", "hERG current change (%, negative = inhibition) at 10uM": -40.8},
      {"smiles": "CC(C)CCN1CCN(Cc2ccc(C(F)(F)F)cc2)CC1CCO", "note": "(stereo not drawn)", "hERG current change (%, negative = inhibition) at 10uM": -58.1},
      {"smiles": "Cc1ccc(NC(=O)Cc2n[nH]c(=O)c3ccccc23)cc1S(=O)(=O)N1CCCCCC1", "hERG current change (%, negative = inhibition) at 10uM": -51.5},
      {"smiles": "Cc1cccc(NC(=O)c2cc3ccccc3o2)c1", "hERG current change (%, negative = inhibition) at 10uM": -19.8},
      {"smiles": "CCCCCCCCn1sccc1=O", "hERG current change (%, negative = inhibition) at 10uM": -33.8},
      {"smiles": "Cc1cc(/C=C2/C(=N)N3C(=NC2=O)SN=C3S(C)(=O)=O)c(C)n1-c1ccccc1", "hERG current change (%, negative = inhibition) at 10uM": 0.917},
      {"smiles": "COc1ccc(CNC(=O)CN(Cc2ccc(Cl)cc2)S(C)(=O)=O)cc1", "hERG current change (%, negative = inhibition) at 10uM": -45.4},
      {"smiles": "O=C(Nc1cccnc1Cl)c1cc2c(s1)-c1ccccc1OC2", "hERG current change (%, negative = inhibition) at 10uM": -3.48},
      {"smiles": "CN1CCN(C(CNC(=O)C(=O)Nc2ccc3c(c2)OCCO3)c2ccc(F)cc2)CC1", "note": "(stereo not drawn)", "hERG current change (%, negative = inhibition) at 10uM": -46.2},
      {"smiles": "Cc1[nH][nH]c(=O)c1C(c1cc(Br)ccc1O)c1c(C)[nH][nH]c1=O", "hERG current change (%, negative = inhibition) at 10uM": 12}
    ]}
  ]
}
